# Measurements: PubChem BioAssay (NCATS)
# Results filed as inconclusive are left out. Entries that show only a call come without a potency. Unmarked numbers belong to inactive results. Calls of active or inactive are those of the source. Unless noted, calls come from the whole dose curve; as a rule, active = well fitted curve in the direction sought with a large enough effect; inconclusive = small, poorly fitted or top-dose-only effect, or another doubt; inactive = no such curve, though single readings can be large; an effect the other way counts as inactive or inconclusive. Where a SMILES comes first, the peptide text is derived from it. Bridges are numbered along the chain shown (N, C = ends). [ ]: non-standard residue; d: D form. hArg = N=C(N)NCCCC[C@H](N)C(=O)O; Mpa = O=C(O)CCS
# Experiments:
# [1] = Primary qHTS for inhibitors of La Crosse Virus (LACV) - induced cell death in SH-SY5Y cells (AID 1508616);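 note: top concentration of the series differs between compounds; higher means more rescue of cells from virus-induced death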
# Procedure, shortened: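 Luminescent ATP readout (ATPLite 1step, 5 min room temperature) measured rescue from LACV-induced death after 6 days of infection at 0.01 MOI; normalized to infected DMSO wells and uninfected DMSO wells.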
# [2] = biological target: Calcium and integrin-binding protein 1 (Homo sapiens) (UniProt Q99828); test: Primary qHTS for Identification of Calcium Integrin Binding Protein 1 (CIB1) Competitor (AID 1508620);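 note: GST tagged CIB1 binding a fluorescein labelled alphaIIb integrin peptide tracer; top concentration of the series differs between compounds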
# Procedure, shortened: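 Fluorescence polarization competition: CIB1-GST (1 uM final) preincubated with compound 15 min at room temperature, then FITC-labeled alphaIIb peptide (100 nM final) added for another 15 min. Polarization read at Ex 480/Em 540.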
# [3] = Primary qHTS for small molecule stabilizers of the endoplasmic reticulum resident proteome: Secreted ER Calcium Modulated Protein (SERCaMP) assay (AID 1508630)
# Procedure, shortened: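 GLuc-SERCaMP-expressing SH-SY5Y cells, pretreated 16 h with compound, are challenged with thapsigargin to empty ER calcium stores; after 4 h, coelenterazine is added directly to the medium and luminescence is imaged.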
# [4] = A High-Content qHTS Against Drug Library for the Identification of Small Molecules that Inhibit DYT1 Early Onset Primary Dystonia-Associated Cell Pathology (AID 1645839; calls by dose curve; note: series mostly up to about 46 µM)
# Procedure, shortened: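 Readout: %pathology, the punctate EGFP-TorsinA distribution from imaging, as the primary channel and cell count as the toxicity counterscreen. HEK293 Flp-In cells expressing delE TorsinA were induced with tetracycline and treated with compound for 48 h.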
# [5] = biological target: Cytochrome P450 2D6 (Homo sapiens) (UniProt P10635); test: Cytochrome P450 family 2 subfamily D member 6 (CYP2D6) small molecule antagonists: luciferase biochemical (cell-free) qHTS assay (AID 1645840; active = well fitted curve in the direction sought with a large enough effect in the repeat runs; an effect the other way counts as inactive or inconclusive; note: nearly all actives have a fitted effect of over 55% in size; note: potency is the fitted concentration of half-maximal effect; for activity change, negative = inhibition: series mostly up to about 57 µM)
# Procedure, shortened: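 P450-Glo luminescent screen: recombinant CYP2D6 enzyme–proluciferin substrate mix preincubated with compound 10 min at room temperature, then NADPH regeneration added for 1 h at room temperature. Detection reagent added for 20 min; luciferin light read as relative luminescence units.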
# [6] = biological target: Protein phosphatase 1D (Homo sapiens) (UniProt O15297); test: RapidFire Mass Spectrometry qHTS Assay for Modulators of WT P53-Induced Phosphatase 1 (WIP1) (AID 1347424);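 note: amount of dephosphorylated VEPPL-S-QETFS peptide product formed by WIP1; series mostly up to about 63 µM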
# Procedure, shortened: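 WIP1 (10 nM final) was preincubated 1 h at room temperature with compounds in Tris-HCl pH 7.5, 30 mM MgCl2, TCEP, EGTA, BSA; 2 uM VEPPL-pS-QETFS phosphopeptide was added for 5 min, quenched with formic acid, and dephosphorylated product quantified by RapidFire MS.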
# [7] = qHTS to identify inhibitors of the type 1 interferon - major histocompatibility complex class I in skeletal muscle: primary screen against the NCATS Pharmaceutical Collection (AID 1347407);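 note: luminescence of HiBiT knocked into endogenous HLA-B as interferon-induced MHC class I level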
# Procedure, shortened: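 HLA-B HiBiT myoblasts, dexamethasone-free growth medium + 4 ng/ml IFN-b; compounds pinned 1 h after seeding, […] from 46 uM; 24 h, 37 C, 5% CO2; lytic HiBiT detection, 10 min RT, luminescence.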
# [8] = biological target: Protein phosphatase 1D (Homo sapiens) (UniProt O15297); test: Rhodamine-PBP qHTS Assay for Modulators of WT P53-Induced Phosphatase 1 (WIP1) (AID 1347425)
# Procedure, shortened: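 5 nM WIP1 + 10 uM Rh-PBP, 50 mM Tris pH 7.5, 30 mM MgCl2, 1 mM TCEP, 0.1 mM EGTA, BSA; cpds pinned, 1 hr RT; + 10 uM phosphopeptide; fluorescence 1-min reads x 11 min; delta = f1 - f0.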
# [9] = Confirmatory qHTS for small molecule stabilizers of the endoplasmic reticulum resident proteome: Secreted ER Calcium Modulated Protein (SERCaMP) assay (AID 1508628); note: nearly all actives have a fitted effect of over 40% in size; note: potency is the fitted concentration of half-maximal effect
# Procedure, shortened: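 We seeded SH-SY5Y-GLuc-SERCaMP cells, added compounds (three concentrations in the primary run, eleven up to 76.6 uM in confirmation), incubated 16 h, depleted ER calcium with thapsigargin, and read luciferase 4 h later.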
# [10] = Counterscreen qHTS for small molecule stabilizers of the endoplasmic reticulum resident proteome: GLuc-NoTag assay (AID 1508627);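 note: SH-SY5Y cells given compound then 100 nM thapsigargin to empty ER calcium; series mostly up to about 76 µM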
# Procedure, shortened: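 SH-SY5Y cells stably expressing constitutively secreted GLuc (no SERCaMP tag) were pre-incubated 5 h, treated with compound for 19 h, then 100 nM thapsigargin for 4 h at 37C; medium GLuc read by coelenterazine luminescence.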
# [11] = Cell Viability qHTS for small molecule stabilizers of the endoplasmic reticulum resident proteome (AID 1508629); conditions: cell viability counter-screen, 100 nM thapsigargin for final 4 h;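 note: human SH-SY5Y neuroblastoma cells carrying the GLuc-SERCaMP reporter; compound exposure about 46 h in total before the viability read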
# Sequence of Protein phosphatase 1D (Homo sapiens) (O15297 whole entry, looked up): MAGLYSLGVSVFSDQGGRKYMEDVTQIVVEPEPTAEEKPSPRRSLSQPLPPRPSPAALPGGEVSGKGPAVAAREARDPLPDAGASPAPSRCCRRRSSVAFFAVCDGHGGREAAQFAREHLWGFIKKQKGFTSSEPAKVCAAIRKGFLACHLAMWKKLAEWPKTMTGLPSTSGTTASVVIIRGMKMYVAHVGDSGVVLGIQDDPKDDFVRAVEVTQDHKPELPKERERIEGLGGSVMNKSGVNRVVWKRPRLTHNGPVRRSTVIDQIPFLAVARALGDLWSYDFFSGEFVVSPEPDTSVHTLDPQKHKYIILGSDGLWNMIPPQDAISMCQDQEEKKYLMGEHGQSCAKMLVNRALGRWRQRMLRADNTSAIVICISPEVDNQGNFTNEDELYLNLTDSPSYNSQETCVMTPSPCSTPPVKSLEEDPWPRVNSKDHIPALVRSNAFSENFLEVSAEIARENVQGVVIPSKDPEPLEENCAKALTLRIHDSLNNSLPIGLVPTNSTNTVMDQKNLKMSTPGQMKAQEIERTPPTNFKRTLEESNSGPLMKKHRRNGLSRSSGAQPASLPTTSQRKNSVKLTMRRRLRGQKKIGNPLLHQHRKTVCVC
# Sequence of Calcium and integrin-binding protein 1 (Homo sapiens) (Q99828 whole entry, looked up): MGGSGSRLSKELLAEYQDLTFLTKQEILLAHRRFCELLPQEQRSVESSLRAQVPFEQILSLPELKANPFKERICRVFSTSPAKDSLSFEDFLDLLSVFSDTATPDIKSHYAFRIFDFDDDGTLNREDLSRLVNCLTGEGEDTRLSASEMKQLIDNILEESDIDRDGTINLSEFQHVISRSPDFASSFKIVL
# Sequence of Cytochrome P450 2D6 (Homo sapiens) (P10635 whole entry, looked up): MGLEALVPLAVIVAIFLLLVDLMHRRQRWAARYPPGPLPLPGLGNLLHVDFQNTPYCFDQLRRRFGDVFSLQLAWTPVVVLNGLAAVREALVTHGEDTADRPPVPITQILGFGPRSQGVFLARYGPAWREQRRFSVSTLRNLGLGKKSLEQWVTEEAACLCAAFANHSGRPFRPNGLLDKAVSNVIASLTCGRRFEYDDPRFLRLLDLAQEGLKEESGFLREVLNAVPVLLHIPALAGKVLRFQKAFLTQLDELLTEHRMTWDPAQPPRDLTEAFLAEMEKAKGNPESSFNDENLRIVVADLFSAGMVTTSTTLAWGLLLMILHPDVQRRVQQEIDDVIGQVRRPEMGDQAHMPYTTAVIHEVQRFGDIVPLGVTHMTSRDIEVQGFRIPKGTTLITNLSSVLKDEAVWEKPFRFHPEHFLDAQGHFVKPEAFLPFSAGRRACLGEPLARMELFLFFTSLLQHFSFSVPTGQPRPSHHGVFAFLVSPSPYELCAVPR
structure (smiles),measurement,setting,value
Cc1cc(NC(=O)C2=C(O)c3ccccc3S(=O)(=O)N2C)no1,outcome,[1],inactive
same,outcome,[2],inactive
same,outcome,[3],inactive
same,Potency,[4],inactive
same,Potency,[5],inactive
CCCCC1(COC(=O)CCC(=O)O)C(=O)N(c2ccccc2)N(c2ccccc2)C1=O,outcome,[6],inactive
same,outcome,[1],inactive
same,outcome,[3],inactive
same,Potency,[4],inactive
C[C@@H]1CCC[C@H](C)N1,outcome,[7],inactive
same,outcome,[8],inactive
same,outcome,[1],inactive
same,outcome,[2],inactive
same,outcome,[3],inactive
same,Potency,[4],inactive
same,Potency,[5],inactive
O=C(Cn1ccnc1[N+](=O)[O-])NCCO,outcome,[7],inactive
same,outcome,[8],inactive
same,outcome,[1],inactive
same,outcome,[2],inactive
same,outcome,[3],inactive
same,Potency,[4],inactive
same,Potency,[5],inactive
OC(CCN1CCCC1)(c1ccccc1)C1CCCCC1 (stereo not given),outcome,[7],inactive
same,outcome,[8],inactive
same,outcome,[1],inactive
same,Potency,[9],3.98 µM (active)
same,Potency,[4],inactive
COc1ccc(C(=O)N2CCN(CC(=O)N3CCOCC3)CC2)cc1,outcome,[7],inactive
same,outcome,[8],inactive
same,outcome,[2],inactive
same,outcome,[10],inactive
same,Potency,[9],inactive
same,max response,[11],17.3%
same,Potency,[4],inactive
same,Potency,[5],inactive
C/C=C1\[C@H]2C=C(C)C[C@]1(N)c1ccc(=O)[nH]c1C2,outcome,[7],inactive
same,outcome,[8],inactive
same,outcome,[1],inactive
same,outcome,[2],inactive
same,Potency,[4],inactive
same,Potency,[5],inactive
COc1ccc(Cc2cnc(N)nc2N)cc1OC,outcome,[7],inactive
same,outcome,[8],inactive
same,outcome,[1],inactive
same,outcome,[2],inactive
same,Potency,[4],inactive
same,Potency,[5],inactive
Cc1c(NC(=O)c2cccnc2)c(=O)n(-c2ccccc2)n1C,outcome,[7],inactive
same,outcome,[8],inactive
same,outcome,[1],inactive
same,outcome,[2],inactive
same,Potency,[4],inactive
same,Potency,[5],inactive
CN1CCCN=C1COC(=O)C(O)(c1ccccc1)C1CCCCC1 (stereo not given),outcome,[7],inactive
same,outcome,[8],inactive
same,outcome,[1],inactive
same,outcome,[2],inactive
same,outcome,[3],inactive
same,Potency,[4],inactive
same,Potency,[5],1.23 µM (active)
CC(=O)OCC(COC(C)=O)OC(C)=O,outcome,[7],inactive
same,outcome,[8],inactive
same,outcome,[2],inactive
same,outcome,[3],inactive
same,Potency,[4],inactive
same,Potency,[5],inactive
C[n+]1ccccc1/C=N/O,outcome,[7],inactive
same,outcome,[2],inactive
same,Potency,[4],inactive
same,Potency,[5],inactive
O=C(O)CCCCC1CCSS1 (stereo not given),outcome,[7],inactive
same,outcome,[8],inactive
same,outcome,[1],inactive
same,Potency,[4],inactive
same,Potency,[5],inactive
CCCCOC(=O)c1ccc(N)cc1,outcome,[8],inactive
same,outcome,[1],inactive
O=c1[nH]c2cc(C(F)(F)F)c(N3CCOCC3)cc2n(CP(=O)(O)O)c1=O,outcome,[7],inactive
same,outcome,[8],inactive
same,outcome,[1],inactive
same,outcome,[3],inactive
same,Potency,[4],inactive
same,Potency,[5],inactive
NC(N)=NCCN1CCCCCCC1,"activity change, negative = inhibition",[7],-12.2% [at 0.727 µM]
same,"activity change, negative = inhibition",[8],1.78% [at 0.575 µM]
same,activity change,[1],-10.9% [at 0.0343 µM]
same,"activity change, negative = inhibition",[2],-2.06% [at 1.07 µM]
same,"% pathology change, negative = correction",[4],-4.73% [at 0.369 µM]
NC(=O)[C@@H]1CSSCCC(=O)N[C@@H](CCCCN=C(N)N)C(=O)NCC(=O)N[C@@H](CC(=O)O)C(=O)N[C@@H](Cc2c[nH]c3ccccc23)C(=O)N2CCC[C@H]2C(=O)N1 ([Mpa][hArg]GDWPC-NH2; disulfide 1-7),outcome,[7],inactive
same,outcome,[1],inactive
same,outcome,[2],inactive
same,Potency,[4],inactive
same,Potency,[5],inactive
Cc1ccc(S(=O)(=O)NC(=O)NC2CCCCC2)cc1,outcome,[7],inactive
same,outcome,[8],inactive
same,outcome,[2],inactive
same,outcome,[3],inactive
same,Potency,[4],inactive
same,Potency,[5],inactive
CCOC(N)=O,outcome,[7],inactive
same,outcome,[8],inactive
same,outcome,[1],inactive
same,outcome,[2],inactive
same,Potency,[4],inactive
same,Potency,[5],inactive
C[C@]1(Cn2ccnn2)[C@H](C(=O)O)N2C(=O)C[C@H]2S1(=O)=O,outcome,[7],inactive
same,outcome,[1],inactive
same,outcome,[2],inactive
same,Potency,[4],inactive
same,Potency,[5],inactive
OCC(O)CS (stereo not given),outcome,[7],inactive
same,outcome,[8],inactive
same,outcome,[1],inactive
same,outcome,[2],inactive
same,Potency,[4],inactive
same,Potency,[5],inactive
CC(=O)N[C@@H](Cc1ccc(O)cc1)C(=O)O,outcome,[7],inactive
same,outcome,[1],inactive
same,outcome,[2],inactive
same,outcome,[3],inactive
same,Potency,[4],inactive
same,Potency,[5],inactive
COc1cc(C(=O)NCCCCCC(=O)O)cc(OC)c1OC,outcome,[7],inactive
same,outcome,[8],inactive
same,outcome,[1],inactive
same,outcome,[2],inactive
same,Potency,[4],inactive
same,Potency,[5],inactive
C[C@H]1COc2c(C3(N)CC3)c(F)cc3c(=O)c(C(=O)O)cn1c23,outcome,[7],inactive
same,outcome,[8],inactive
same,outcome,[1],inactive
same,outcome,[2],inactive
same,outcome,[3],inactive
same,Potency,[4],inactive
same,Potency,[5],inactive
CC(C)NC[C@@H](O)COc1ccc(CC(N)=O)cc1,outcome,[7],inactive
same,outcome,[8],inactive
same,outcome,[1],inactive
same,outcome,[2],inactive
same,Potency,[4],inactive
CC1(C)S[C@@H]2[C@H](N=CN3CCCCCC3)C(=O)N2[C@H]1C(=O)O,outcome,[7],inactive
same,outcome,[8],inactive
same,outcome,[1],inactive
same,outcome,[2],inactive
same,Potency,[4],inactive
same,Potency,[5],inactive
CC(=O)SC[C@@H](Cc1ccccc1)C(=O)NCC(=O)OCc1ccccc1,outcome,[7],inactive
same,outcome,[8],inactive
same,outcome,[1],inactive
same,outcome,[2],inactive
same,Potency,[4],inactive
same,Potency,[5],6.17 µM (active)
O=c1[nH]cnc2nc[nH]c12,outcome,[7],inactive
same,outcome,[1],inactive
same,outcome,[2],inactive
same,outcome,[3],inactive
same,Potency,[4],inactive
same,Potency,[5],inactive
Cc1cc(-n2nc3ccc(Cl)cc3n2)c(O)c(C(C)(C)C)c1,outcome,[7],inactive
same,outcome,[8],inactive
same,outcome,[1],inactive
same,outcome,[2],inactive
same,Potency,[4],inactive
same,Potency,[5],inactive
